Rows were chosen to be rich in hits. Some 12% of all compounds tested hit in one or more screens of this group.
BAZ2B block = qHTS Assay for Inhibitors of BAZ2B | Potency, µM (doses to about 114 µM), actives largely listed as inhibitors | AlphaScreen BAZ2B-H3K14Ac peptide displacement | actives 4.4% (n = 360,000); also: nearly all actives have a fitted effect of over 60% in size
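Protein-peptide AlphaScreen: BAZ2B 50 nM, b-H3K14Ac 50 nM, 1x PBS pH 7.4 + 0.01% Tween-20. Preincubation 30 min RT; cpd 30 min RT (top 110 uM); beads 20 min RT, light-protected.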
G9a block = qHTS Assay for Inhibitors of Histone Lysine Methyltransferase G9a; AID 504332, 2011; G9a H3K9 monomethylation, AlphaScreen, 2 h; Histone-lysine N-methyltransferase EHMT2 (Homo sapiens), Q96KQ7; Potency, µM (top dose mostly 102 µM), usual class: inhibitors; actives 8.8% (n = 350,000); also: nearly all actives have a fitted effect of over 75% in size
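Step 1: enzyme (final 20 nM) with compound, 15 min RT. Step 2: substrate peptide 500 nM and SAM 20 uM, 2 h RT. Step 3: anti-H3K9me1 antibody and AlphaScreen beads, 10 min, then plate read.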
HP1b chromo inh = HTS for Inhibitors of HP1-beta Chromodomain Interactions with Methylated Histone Tails | Chromobox protein homolog 1 (Homo sapiens), P83916 | AlphaScreen HP1-beta / biotin-H3K9me3 peptide binding | Potency, µM (top dose mostly 114 µM), actives largely listed as inhibitors | actives 0.56% (n = 390,000); also: nearly all actives have a fitted effect of over 70% in size
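Compound inhibition of the preformed complex between 50 nM HP1-beta and 50 nM biotinylated H3K9me3 peptide was read by AlphaScreen. Buffer was PBS pH 7.4 with 0.01% Tween-20. Incubations ran 30 min at room temperature, with 10 ug/mL donor/acceptor beads.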
Sfp PPTase inh = qHTS Assay for Inhibitors of Bacillus subtilis Sfp phosphopantetheinyl transferase (PPTase). 4'-phosphopantetheinyl transferase ffp (Bacillus subtilis), Q9F4F7. Biochemical Sfp PPTase activity, qHTS. Potency, µM, most hits filed as inhibitors. actives 3.5% (n = 310,000);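 also: the enzyme is Sfp with the accession as filed and its product quenches rhodamine fluorescence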
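Compounds were incubated with enzyme (final 15 nM) for 15 min at room temperature before substrate addition started the reaction. Fluorescence at 525 nm excitation, 598 nm emission was recorded immediately and after 30 minutes.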
JMJD2A Tudor inh = qHTS Assay for Inhibitors of JMJD2A-Tudor Domain; Lysine-specific demethylase 4A (Homo sapiens), O75164; AlphaScreen JMJD2A-Tudor / H3K4me3 peptide binding; Potency, µM (series often up to 114 µM), usual class: inhibitors; actives 4.4% (n = 390,000); AID 504339, 2011; also: nearly all actives have a fitted effect of over 50% in size
PLK1 PBD inh = qHTS for Inhibitors of PLK1-PDB (polo-like kinase 1 - polo-box domain): Primary Screen | actives 2.8% (n = 360,000) | Serine/threonine-protein kinase PLK1 (Homo sapiens), P53350 | Potency, µM, hits mostly inhibitors | Plk1 PBD binding of FITC phosphopeptide, fluorescence polarization; also: series mostly up to about 57 µM; nearly all actives have a fitted effect of over 65% in size
Hits are given with their value; i = inactive; ? = inconclusive; nt = no result shown; [ ] = remark or other dose. Calls follow the shape of the dose curve; as a rule, active = well fitted curve in the direction sought with a large enough effect; inconclusive = small, poorly fitted or top-dose-only effect, or another doubt; inactive = no such curve, though single readings can be large; an effect the other way counts as inactive or inconclusive.

SMILES | BAZ2B block | G9a block | HP1b chromo inh | Sfp PPTase inh | JMJD2A Tudor inh | PLK1 PBD inh
COc1ccc(/C=N/N2CCN(c3ccccc3OC)CC2)cc1OC | ? | 45µM | i | i | ? | i
O=C(O)c1ccc(NC(=S)NC(=O)c2cncc(Br)c2)cc1 | ? | 40µM | i | i | i | i
Cc1ccc(-n2c(SCC(=O)Nc3ccc4c(c3)OCCO4)nc3c([nH]c4ccccc43)c2=O)cc1 | i | i | i | nt | i | nt
Cc1ccc(Cl)cc1Nc1nc(-c2sc(NC(=O)c3ccccc3)nc2C)cs1 | ? | nt | nt | i | nt | nt
Cc1ccc(CNC(=O)CN2C(=O)COc3ccc(S(=O)(=O)Nc4ccccc4)cc32)cc1 | i | i | i | nt | i | nt
CCOC(=O)N1CCc2c(sc3c2c(=O)n(-c2ccc(Cl)cc2)c(=O)n3CC(=O)Nc2ccccc2)C1 | i | i | i | nt | i | nt
COc1ccccc1-n1c(-c2ccccc2)n[nH]c1=S | i | nt | i | 70.8µM | 2.82µM | i
CCOC(=O)C(C)c1c(C)[nH]c(=S)[nH]c1=O (stereo not given) | i | i[12.7 µM] | i | i | i | i
O=C(COC(=O)c1cnccn1)Nc1ncc(Cl)cc1Cl | 50µM | 28µM | i | nt | ? | i
CC(C)(C)OC(=O)NC(Cc1ccccc1)C(O)c1ccco1 (stereo not given) | nt | nt | i | i | i | nt
COC(=O)c1ccc(NC(=O)NCCn2nnc3cc(S(=O)(=O)N(C)C)ccc32)cc1 | i | i | i | nt | i | nt
COc1cc(S(=O)(=O)N(Cc2cccnc2)Cc2cccc(OC)c2OC)ccc1-n1cnnn1 | 79.4µM | 17.8µM | i | i | i | i
COc1ccc(OC)c(NC(=O)Nc2nnc(N3CCC(C)CC3)s2)c1 | ? | 50.1µM | i | i | ? | i
CCn1c(SCC(=O)Nc2cc(NC(C)=O)ccc2OC)nnc1-c1ccccn1 | ? | i | i | i | 50.1µM | i
Cc1nn(CCc2n[nH]c(=S)n2C)c(C)c1Br | i | ? | i | i | 7.08µM | i
Oc1c(C(Nc2ccccn2)c2cccnc2)cc(Cl)c2cccnc12 (stereo not given) | 11µM | 28µM | i | i | 40µM | ?
Cc1ccc(-c2c(C)sc(NC(=O)C3C4CCC(O4)C3C(=O)O)c2C(=O)OC(C)C)cc1 (stereo not given) | ? | i[0.0925 µM] | i | i | ? | ?
O=[N+]([O-])c1ccc2c(c1)/C(=N\O)c1ccccc1-2 | i | i | i | i | i | i
CC1CCCN(c2ccc(C(=O)Nc3cccnc3)cc2[N+](=O)[O-])C1 (stereo not given) | ? | 50.1µM | i | i | i | i
CCN1CCc2c(sc(-n3cccc3)c2C(C)NC(=O)Nc2ccc(C(=O)OC)cc2)C1 (stereo not given) | ? | ? | i | nt | ? | nt
CCCCn1c(=O)[nH]c(=O)c2c1nc(-c1ccncc1)n2CCOC | i | i[12.7 µM] | i | i | i | i
CCOC(=O)C1(Cc2ccc(OC)cc2)CCN(C(=O)c2cc(C)nn2C)CC1 | i | i[0.501 µM] | i | i | i | i
CC(c1ccccc1F)n1cc(C(=O)NCCc2ccco2)nn1 (stereo not given) | i | 50µM | i | i | i | i
O=S(=O)(c1ccccc1)N1CCN(S(=O)(=O)N2CCCCCC2)CC1 | i | i | i | i | i | i
Cc1cccc(N=Nc2ccc(O)c3ncccc23)c1 | 8.9µM | 7.1µM | ? | i | 32µM | i
SMILES | BAZ2B block | G9a block | HP1b chromo inh | Sfp PPTase inh | JMJD2A Tudor inh | PLK1 PBD inh
N=c1c2c(-c3ccccc3)c(-c3ccccc3)n(Cc3ccco3)c2ncn1Cc1ccco1 | 25µM | ? | ? | 35µM | 50µM | i
CC(OC(=O)c1ccc2c(=O)n3c(nc2c1)CCC3)C(N)=O (stereo not given) | i | i | i | i | ? | 21.2µM
CCN(CC)c1ccc(/C=C/c2ccc3ccc(OC)cc3[n+]2CC)cc1 | 39.8µM | 25.1µM | ? | i | 12.6µM | i
CC(C)C[C@@H](CN1CCC[C@@H]1CN1C(=S)NC[C@@H]1Cc1ccccc1)N1C[C@H](Cc2ccc(O)cc2)N(CC2CCCCC2)C1=S | nt | nt | nt | nt | nt | i
CCN(CC)C(=O)N1CCc2ccccc21 | i | nt | i | i | i | 30µM
CN1CCN(CCC(=O)Nc2ccc(F)c(F)c2)CC1 | ? | i | i | i | i | i
Cc1ccc(-n2c(Cc3cccn3C)nnc2SCC(=O)NC2CCCCC2)cc1 | ? | i[2.33 µM] | i | i | i | i
COc1ccc(S(=O)(=O)N2CCN(C(=S)Nc3ccc(S(N)(=O)=O)cc3)CC2)cc1 | i | 79.4µM | i | i | i | i
CSc1nsc(/C=C/Nc2ccc(C(=O)O)cc2)c1C#N | 40µM | 13µM | ? | i | ? | ?
Cc1cc(C)c(/C=C/c2onc(C)c2S(=O)(=O)N2CCC(C(=O)Nc3ccc(Cl)c(C(F)(F)F)c3)CC2)c(C)c1 | i | i | i | nt | i | nt
CCOc1ccc(S(=O)(=O)N2CCN(Cc3nc4ccc(C)cc4o3)CC2)cc1 | i | i | i | nt | i | nt
